From the supplement of paper PMC3724861 come the findings set out here.

Shown is part of a subset that was picked to be rich in hits. The hit rate among all sequences tested is not known here. A number with no mark means an inactive call. Where only a bound is given, the exact number is not on record here.

For this experiment, the system named is T1, Caupolican (Caup) homeodomain DNA-binding domain.
T1 sequence: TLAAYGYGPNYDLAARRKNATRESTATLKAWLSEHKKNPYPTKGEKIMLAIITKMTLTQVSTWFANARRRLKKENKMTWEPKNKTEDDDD
Description: PBM E-score (8-mer, recovered from the published 9-mer minima) (E-score (dimensionless, -0.5 to 0.5)); Drosophila protein; higher = stronger relative binding preference, active = 0.31 or more. The method in brief:
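Caup's homeodomain DNA-binding domain (residues 214-303) was produced by in vitro transcription and translation and applied at 100 nM to custom-designed protein binding microarrays. Each value is an enrichment score giving relative binding preference for a short DNA word; higher means stronger. Published 9-mer scores were the minimum of their two constituent 8-mer scores, and the 8-mer values were recovered from those minima. A cutoff of 0.31 marks candidate binding sequences.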
For AGACATAG, the “PBM E-score” value is 0.164. As for ATTGCGAC, the figure is 0.0529; as for AGAACAAT, 0.21. Turning to ATCATGTG, the “PBM E-score” value is 0.226. As for AGTACAAC, the figure is 0.275; as for ATGAACAA, 0.286; as for CCACAGAA, -0.00495. In the case of GCAACTAC, the “PBM E-score” value is 0.0804. As for ATATGTGC, the figure is 0.118; as for AAACAACA, 0.363 (active); as for CCGTGTAC, 0.411 (active). TCACAAGA: the “PBM E-score” value was 0.131. Regarding ACGTAAGG, the “PBM E-score” value was -0.042. For CTGCATGA the value was -0.0538; for ACACGTAA, 0.309. On to ACATGTTG, for which the “PBM E-score” value is 0.453 (active).

With ATAACAAC, the “PBM E-score” value is 0.346 (active).

As for CTAGCAAC, the “PBM E-score” value is 0.101. With AACAACTC, the “PBM E-score” value is 0.167. As for CATATCTC, the figure is 0.0782; as for AGCTCATC, -0.167. For the sequence TATCGTAA, the “PBM E-score” value is 0.114.

For the sequence TAACAAAA, the “PBM E-score” value is 0.119. As for TAACGCTA, the figure is -0.0254; as for AAGAGACA, 0.124. On to GCATGCGC, for which the “PBM E-score” value is -0.104. For ACCCGCAT the value was 0.00073; for CCGGACAG, 0.0176. As for AATTGCAT, the figure is 0.0474; as for AGAGATGA, -0.00602. On to GACATCAA, for which the “PBM E-score” value is 0.296. For the sequence ATGTGTTA, the “PBM E-score” value is ≥ 0.323 (active). In the case of ACATCAAC, the “PBM E-score” value was 0.235. For GATCGGCA, the “PBM E-score” value is -0.0784.

Regarding TTCACGAA, the “PBM E-score” value was 0.0673. On to AAAATGTC, for which the “PBM E-score” value is 0.217. As for GGTGATAA, the figure is 0.0536. With CTGAGCGC, the “PBM E-score” value was -0.211. GTGTCACA: the “PBM E-score” value is 0.29. As to ACATGTCT, the “PBM E-score” value is 0.417 (active). As for TGACATAA, the figure is 0.311 (active); as for GACCGAGA, -0.103. For GAAATAAA, the “PBM E-score” value was 0.0685. In the case of ATACCAGC, the “PBM E-score” value was -0.0192.

In the case of GCTCGTGA, the “PBM E-score” value is -0.064.

On to CAGTTCTA, for which the “PBM E-score” value was 0.0212. On to AACACAAC, for which the “PBM E-score” value is ≥ 0.339 (active). Turning to GATACATC, the “PBM E-score” value is 0.297. GATTGTAC: the “PBM E-score” value was 0.235.

For the sequence GACCTACC, the “PBM E-score” value is -0.0746. GTCAACCA: the “PBM E-score” value was 0.0944. Consider TGACATCA, for which the “PBM E-score” value is ≥ 0.333 (active). For GTGTATTA, the “PBM E-score” value was 0.297.

Turning to AACTCGGG, the “PBM E-score” value is -0.0964.

Regarding GTTATACA, the “PBM E-score” value was 0.329 (active). With GAAGTGAC, the “PBM E-score” value is 0.0523.

On to AAGTCGTG, for which the “PBM E-score” value was 0.0196. Turning to CGTACATA, the “PBM E-score” value is 0.336 (active). On to CTGTCAGA, for which the “PBM E-score” value was 0.0887. For GTGTAAAC the value was 0.293; for ATATGCTG, 0.0997; for ACTTACAG, 0.187.
